Source: PubChem BioAssay (NCI)
This is part of a sample that, as a whole, favours compounds with a hit. Of some 83,000 tested, about 20% had one in any assay.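 Results are percent growth after 48 hours of single-concentration exposure. 100 means growth as in untreated cells, lower positive values show inhibition; negative values down to -100 show cell death.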 Unmarked numbers belong to inactive results. Active and inactive are the calls of the source. Rule for the calls: active = growth percent below 10; inactive = the rest.

Experiments:
Test in all cases: NCI-60 one-dose screen, 48 h (100 = growth as untreated, 0 = no growth, -100 = all killed)
Conditions in all cases: 10 µM unless noted
[1] = system: K-562 leukemia
[2] = system: MALME-3M melanoma
[3] = system: MDA-MB-231 breast
[4] = system: RXF 393 renal
[5] = system: SF-268 CNS
[6] = system: SF-295 CNS
[7] = system: SF-539 CNS
[8] = system: UACC-257 melanoma
[9] = system: M14 melanoma
[10] = system: HCT-15 colon
[11] = system: HT29 colon
[12] = system: SNB-75 CNS
[13] = system: SNB-19 CNS
[14] = system: U251 CNS
[15] = system: PC-3 prostate
[16] = system: SK-MEL-5 melanoma
[17] = system: UACC-62 melanoma
[18] = system: LOX IMVI melanoma
[19] = system: SK-MEL-28 melanoma
[20] = system: SK-MEL-2 melanoma

SMILES	growth [1]	growth [2]	growth [3]	growth [4]	growth [5]	growth [6]	growth [7]	growth [8]	growth [9]	growth [10]	growth [11]	growth [12]	growth [13]	growth [14]	growth [15]	growth [16]	growth [17]	growth [18]	growth [19]	growth [20]
COc1ccc(-c2nc3ccc(-c4nnc(SCC(=O)Nc5ccc(C(=O)/C=C/c6ccc(Cl)cc6)cc5)o4)cc3[nH]2)cc1OC	92.7%	95.1%	95.2%	106%	106%	98%	83.8%	112%	108%	97.1%	108%	106%	109%	100%	97.7%	97.6%	98%	3.17% (active)	105%	112%
Fc1ccc(-c2nc(C(Cl)Cl)nc3cc(-c4ccccc4)nn23)cc1	11.4%	-15% (active)	11.8%	-70.1% (active)	24%	6.38% (active)	32.8%	1.45% (active)	-40.7% (active)	4.01% (active)	-9.69% (active)	-14.7% (active)	3.82% (active)	-53.6% (active)	31%	57%	40.6%	32.4%	-13.8% (active)	115%
COc1cc(-c2ccc3ncnc(NC(C)c4ccccc4)c3c2)cnc1OC (stereo not given)	76.3%	56.3%	36.1%	26%	44.9%	37.1%	47.2%	78.8%	68%	52.9%	65%	32.8%	48.7%	63.4%	29.5%	74.4%	63.4%	34.4%	60.9%	47.3%
C=CCSc1ccc2c(c1)C(N1CCNCC1)=Nc1ccccc1O2	29.3% [8.25 µM]	86.6% [8.25 µM]	77.8% [8.25 µM]	63% [8.25 µM]	74.8% [8.25 µM]	85.1% [8.25 µM]	74.1% [8.25 µM]	83% [8.25 µM]	83.4% [8.25 µM]	85.3% [8.25 µM]	44.2% [8.25 µM]	79.8% [8.25 µM]	82.7% [8.25 µM]	61.3% [8.25 µM]	66.9% [8.25 µM]	85.5% [8.25 µM]	91.6% [8.25 µM]	51.5% [8.25 µM]	80.3% [8.25 µM]	92.3% [8.25 µM]
CC(C)NC(=O)c1cc(-c2ccc(NC(=O)Nc3ccc(N4CCOCC4)c(C(F)(F)F)c3)cc2)nc2cccnc12	24.6%	68.3%	48.7%	-9.17% (active)	77.5%	1.17% (active)	20.9%	94.4%	73.2%	68.1%	60.8%	82.6%	62.6%	47%	44.5%	78.7%	75.3%	47.9%	59.2%	75.5%
Cc1cc(=O)oc2cc(OCCCOc3ccc(/C=C/C(=O)Nc4ccc(Cl)cc4)cc3)ccc12	69.1%	56.6%	69.7%	44.9%	66.9%	77.7%	75.6%	81.5%	74.2%	60.4%	98.1%	73.3%	89.6%	56.4%	67.7%	55.9%	75.7%	40.8%	75.8%	80.4%
OC1CCN(CCCOc2c3ccc(Cl)cc3nc3c2oc2ccccc23)CC1	-7.34% (active)	-81.2% (active)	-14.7% (active)	-74.3% (active)	4.41% (active)	-23.2% (active)	-76.1% (active)	-69.2% (active)	-84.2% (active)	-31.7% (active)	-44.3% (active)	-19.1% (active)	6.3% (active)	-43.3% (active)	-4.93% (active)	-97.8% (active)	-69.7% (active)	-85.8% (active)	-78.6% (active)	-86.3% (active)
CN(C)CCCNc1c2ccc(Cl)cc2nc2c1oc1ccccc12	3.28% (active)	14.6%	-17.5% (active)	-68.1% (active)	23%	-25.1% (active)	-68.7% (active)	32%	15.5%	-20.6% (active)	-22.2% (active)	29.9%	16.5%	18.8%	13.7%	-98.1% (active)	13.4%	-83.4% (active)	16.4%	21.3%
COc1cc(OC)c(C2SCC(=O)N2Nc2ncnc3ccccc23)cc1OC (stereo not given)	105%	96.2%	98.8%	124%	107%	102%	95.3%	108%	107%	103%	113%	101%	99.4%	105%	107%	102%	97.6%	117%	104%	123%
N[C@@H](Cc1cn(-c2ccnc3ccccc23)nn1)C(=O)O	107%	95.5%	97.5%	121%	103%	104%	93%	106%	108%	114%	102%	98.5%	88.7%	101%	96.2%	103%	95.4%	102%	97%	124%
Fc1ccc(-c2cc3nc(C(Cl)Cl)nc(-c4ccc(Cl)cc4)n3n2)cc1	24.3%	37.4%	7.4% (active)	-55.5% (active)	26.2%	9.78% (active)	21%	39.1%	22.3%	12.1%	-35% (active)	-2% (active)	6.37% (active)	-58.1% (active)	22.8%	76.9%	53.1%	70.9%	11.6%	89.4%
Clc1ccc2oc3c(OCCCn4ccnc4)c4ccccc4nc3c2c1	45.2%	97.9%	65.7%	57.9%	67.7%	54%	65.1%	96.4%	93.6%	40.4%	36.7%	68.5%	73.5%	61.6%	68.9%	92.8%	83.1%	42.8%	89.8%	112%
O=C1/C(=C/C2=Cc3ccccc3OC2)SC(=S)N1c1ccc(F)cc1	91%	101%	99%	106%	111%	102%	98.5%	108%	103%	105%	118%	100%	93.2%	94.9%	115%	100%	97.4%	92.5%	97.9%	120%
N/C(=N\c1nc2c(Br)cccc2s1)C(Br)Br	3.75% (active)	-36.7% (active)	-9.45% (active)	-51.1% (active)	49.2%	11.8%	-28.3% (active)	51.4%	10.9%	-27.7% (active)	-11.3% (active)	-0.636% (active)	27.7%	-28.2% (active)	13.5%	68.3%	-5.13% (active)	-84.9% (active)	-5.02% (active)	-42.1% (active)
Cc1sc2c(c1C)c(=O)nc1c(-c3nc(-c4ccc(F)cc4)no3)n[nH]n12	103%	96.6%	95.5%	120%	103%	98.4%	93.7%	105%	107%	92.5%	110%	85.7%	101%	102%	89.6%	107%	97.8%	93.7%	115%	113%
